Experimental data taken from the supplement of paper PMC7156485.
± gives the standard deviation of the averaged measurements.

These compounds were tested on HCC1569 (assay: cell number relative to DMSO (% of DMSO); higher = more cells (less growth inhibition / toxicity)). Details: concentration: 10 µM; 24 h.
How it was run: (§1)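 Treatment: HCC1569 and TDF cells, 800 per well in 384-well plates with RPMI and 10% FBS, were given compounds at 10 µM for 24 h at 37 °C, in triplicate. Readout: after 3.7% formaldehyde fixation, cells were stained with a rabbit anti-H1.0 antibody, an AlexaFluor 647 secondary and DAPI. Reported values are H1.0 nuclear intensity or cell number as percent of the plate control, taken as the median of replicates, with positional smoothing for HCC1569.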
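Note: TDF denotes transformed human dermal fibroblasts of mesenchymal origin.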

In order of rising cell number:
1. Cl.Cl.Nc1nccc(-c2c(-c3ccc(F)cc3)ncn2C2CCCCC2)n1  80.6
2. CCCCCCCNC1CCCC1CCCCCCC(=O)O (racemic)  99.7
3. O=c1nc[nH]c2c1ncn2C1CCC(CO)O1 (stereo not given) [Didanosine]  101
4. Oc1ccc(Cn2cc[nH]c2=S)cc1 [1-(4-Hydroxybenzyl)imidazole-2-thiol]  102
5. NC(N)=NCCCCN=C(N)N.O=S(=O)(O)O [Arcaine sulfate]  104

The compounds below were run on TDF in the same assay as above. Details: concentration: 10 µM; 24 h.
How it was run: as §1

In order of falling cell number:
1. COc1ccc2c(c1)CCC1C2CCC2(C)C(NCCCCCCN3C(=O)C=CC3=O)CCC12 (stereo not given)  111
2. CN1CCCCC1CCN1c2ccccc2Sc2ccc(S(C)=O)cc21.O=S(=O)(O)c1ccccc1 (stereo not given) [Mesoridazine besylate]  111
3. CCN(CC)CCNC(=O)c1ccc(N)cc1.Cl [Procainamide hydrochloride]  110
4. CN(C)c1ccc(O)c2c1CC1CC3C(N(C)C)C(=O)C(C(N)=O)=C(O)C3(O)C(=O)C1=C2O.Cl (stereo not given) [Minocycline hydrochloride]  109
5. NC(N)=S [Thiourea]  108
6. NC(N)=NCCCCN=C(N)N.O=S(=O)(O)O [Arcaine sulfate]  107
7. CNC(=C[N+](=O)[O-])NCCSCc1ccc(CN(C)C)o1.Cl [Ranitidine.HCl]  106
8. O=C(O)[C@H]1C[C@H](C(=O)O)N1 (relative stereo) [trans-Azetidine-2,4-dicarboxylic acid]  106
9. NC(=O)C(=O)[O-].[Na+] [Sodium Oxamate]  105
10. CS(=O)(=O)O.Cc1ccc(N(CC2=NCCN2)c2cccc(O)c2)cc1 [Phentolamine mesylate]  105
11. CCCCCCCCC=CCCCCCCCC(=O)OCC(O)COP(=O)(O)O (stereo not given) [Lysophosphatidic acid]  104
12. C=C1CCC(O)CC1=CC=C1CCCC2(C)C1CCC2C(C)CCCC(C)(C)O (stereo not given) [Calcifediol]  104
13. CC(N)=O [Acetamide]  103
14. O[C@@H]1[C@@H](O)[C@H](OC/C=C/c2ccccc2)O[C@H](CO[C@@H]2OC[C@H](O)[C@H](O)[C@H]2O)[C@H]1O  103
15. Clc1ccc(Nc2nnc(Cc3ccncc3)c3ccccc23)cc1 [Vatalanib]  103
16. CC1=NC(=NNc2ccc(S(=O)(=O)[O-])cc2S(=O)(=O)[O-])C(COP(=O)([O-])[O-])=C(C=O)C1=O.[Na+].[Na+].[Na+].[Na+]  103
17. Oc1ccc(Cn2cc[nH]c2=S)cc1 [1-(4-Hydroxybenzyl)imidazole-2-thiol]  101
18. C=C1C(=CC=C2CCCC3(C)C2CCC3C(C)CCCC(C)(C)O)CC(O)CC1O (stereo not given) [Calcitriol]  100
19. CC(C)(C)NCC(O)c1ccc(O)c(CO)c1 (stereo not given) [Salbutamol]  99.3
20. Nc1ccc(-c2cccc3c(=O)cc(N4CCOCC4)oc23)cc1  99.3
21. O=c1nc[nH]c2c1ncn2C1CCC(CO)O1 (stereo not given) [Didanosine]  98.9
22. COc1c(O)cc(O)c2c(=O)cc(-c3ccccc3)oc12 [Wogonin]  98.7
23. COc1ccc2cc(CCC(C)=O)ccc2c1 [Nabumetone]  97.4
24. CC(C)CC(NC(=O)C(O)C(N)Cc1ccccc1)C(=O)O.Cl (stereo not given) [Epibestatin hydrochloride]  96.3
25. CC(C)C(NC(=O)OCc1ccccc1)C(=O)NC(C=O)Cc1ccccc1 (stereo not given)  96.2
26. Cc1ccc(F)cc1C(=O)Nc1ccc(C(=O)N2Cc3cccn3Cc3ccccc32)c(Cl)c1  95.3
27. COC(=O)C(=C1OC(=O)C(c2ccccc2)=C1O)c1ccccc1 [Vulpinic acid]  95.3
28. COc1ccc2c(c1)c(CC(=O)O)c(C)n2Cc1ccc(F)cc1 [1-(4-Fluorobenzyl)-5-methoxy-2-methylindole-3-acetic acid]  95.2
29. CC(C(=O)O)c1ccc2c(c1)Cc1cccnc1O2 (stereo not given) [Pranoprofen]  94.7
30. O.O=P(O)(O)C(O)(Cn1ccnc1)P(=O)(O)O  94
31. CCCCCCCNC1CCCC1CCCCCCC(=O)O (racemic)  93.5
32. CCC(=C(CC)c1ccc(O)cc1)c1ccc(O)cc1 [Diethylstilbestrol]  92.6
33. COC1CC2CCC(C)C(O)(O2)C(=O)C(=O)N2CCCCC2C(=O)OC(C(C)CC2CCC(O)C(OC)C2)CC(=O)C(C)C=C(C)C(O)C(OC)C(=O)C(C)CC(C)C=CC=CC=C1C (stereo not given) [Rapamycin]  92.4 ± 8.9
34. Cl.Cl.Nc1nccc(-c2c(-c3ccc(F)cc3)ncn2C2CCCCC2)n1  92.2
35. CC(=O)O.O=C(O)c1ccc2c3c1cccc3c(=O)n1c3ccccc3nc21  89.6
36. C=C1C(=O)OC2C1CCC(=C)C1CCC(=C)C12 (stereo not given) [Dehydrocostus lactone]  64.3
37. NC(=O)Nc1sc(-c2ccc(F)cc2)cc1C(N)=O  60.6
38. Cc1cncc2cccc(S(=O)(=O)N3CCCN(C(=O)CN)CC3C)c12.Cl.Cl.O (stereo not given) [Rho Kinase Inhibitor IV]  42.8
39. CC(OC(=O)c1ccc(F)cc1F)C(=O)N(C)C1CCS(=O)(=O)C1 (stereo not given) [Cdk2/9 Inhibitor]  29.1
40. CC[n+]1c(C=CN(C)c2ccccc2)n(-c2ccccc2)c2ccc(-c3nc4ccccc4s3)cc21.[I-] [Akt Inhibitor IV]  21.3
